Most compounds without a hit are left out; they make up all but 18% or so of the library.
TDP1 cell noCPT: qHTS for Inhibitors of human tyrosyl-DNA phosphodiesterase 1 (TDP1): qHTS in cells in absence of CPT; 15% of 420,000 active; DT40 Tdp1-/- hTDP1 cells, no CPT, ATP luminescence, 48 h; AID 686978, 2013; Potency, µM (series often up to 46.2 µM), for the others: at the highest dose activity change, negative = growth inhibition, hits mostly inhibitors; further: potency means the concentration at half of the fitted maximal effect; on the % scale 0 is the no-effect control and ±100 the full control effect; nearly all actives have a fitted effect of over 55% in size
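Stably hTDP1-transfected Tdp1-null chicken DT40 cells were treated with library compounds minus camptothecin and grown for at least 48 hr at 37 °C, after which cellular ATP was quantified by luminescence.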
TDP1 cell CPT: DT40-hTDP1 cell growth loss with CPT; chicken DT40 Tdp1-/-;hTDP1 cells + 20 nM CPT, ATP luminescence, 48 h; AID 686979; Potency, µM (doses to about 46.2 µM), for inactives: top-dose activity change, negative = growth inhibition, most hits filed as inhibitors; 12% of 420,000 active; further: potency means the concentration at half of the fitted maximal effect; on the % scale 0 is the no-effect control and ±100 the full control effect; nearly all actives have a fitted effect of over 55% in size
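Chicken DT40 Tdp1-/- cells stably complemented with human TDP1 were seeded at 400 cells/well in medium containing 20 nM camptothecin, exposed to pin-transferred compounds, and grown at 37 °C for at least 48 hr. Viability was read as ATP luminescence.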
HepG2 viability: kills HepG2 cells in TGF-b inhibitor counter-screen. HepG2 CAGA-GFP viability, ATP luminescence, 18 h. Potency, µM (series often up to 46.1 µM), without a hit: at the top dose activity change, negative = cytotoxicity, most hits filed as cytotoxic. 0.76% of 410,000 active. AID 588856; further: potency means the concentration at half of the fitted maximal effect
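CellTiter-Glo luminescence gave cytotoxicity after 18 hours at 37 degrees C. The cells were HepG2 CAGA-GFP in 1% FBS DMEM, stimulated with 500 pg/mL TGF-beta after compound addition. %Activity was normalised to no-cell wells (complete cell-killing) and DMSO (no toxicity), and curves were fitted and classified.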
IL1B secr inh: blocks inflammasome-driven IL-1 beta release; THP-1 LPS/ATP IL-1B secretion, AlphaLISA, 16 h; active compounds read low; activity change, % at 57.5 µM; 4.7% of 360,000 active; AID 743279; in the data active means activity change below about -50%; inconclusive means mostly about -30% to -49%; further: on the % scale 0 is the no-effect control and ±100 the full control effect
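Secreted IL-1B measured by AlphaLISA bead assay after 16 h compound exposure of THP-1 cells; compounds (final up to 57.5 uM) added 1 h before LPS (250 ng/mL) and ATP (1.25 mM) stimulation; lower signal means less secretion.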
TGFb inhibitor: inhibitors of TGF-b signaling; HepG2 CAGA-GFP TGF-b/SMAD3 reporter, GFP fluorescence, 18 h; TGF-beta stimulated, 500 pg/mL final; Potency, µM (top dose mostly 46.1 µM), inactives show top-dose activity, negative = inhibition, most hits filed as inhibitors; 1.2% of 410,000 active; further: potency means the concentration at half of the fitted maximal effect; on the % scale 0 is the no-effect control and ±100 the full control effect; nearly all actives have a fitted effect of over 65% in size
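Smad-responsive CAGA-GFP expression was quantified in HEPG2 cells exposed to compounds and 500 pg/mL final TGF-beta for 18 h at 37 degrees C; unstimulated wells defined full inhibition.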
TDP1 block: TDP1 (human) enzyme inhibition. AID 485290. Potency, µM (series often up to 130 µM), for inactives: at the top dose activity change, negative = inhibition, actives largely listed as inhibitors. recombinant TDP1, AlphaScreen DNA substrate cleavage. 0.28% of 350,000 active; further: potency means the concentration at half of the fitted maximal effect; on the % scale 0 is the no-effect control and ±100 the full control effect; nearly all actives have a fitted effect of over 40% in size
Target sequence (Q9NUW8 whole entry, looked up): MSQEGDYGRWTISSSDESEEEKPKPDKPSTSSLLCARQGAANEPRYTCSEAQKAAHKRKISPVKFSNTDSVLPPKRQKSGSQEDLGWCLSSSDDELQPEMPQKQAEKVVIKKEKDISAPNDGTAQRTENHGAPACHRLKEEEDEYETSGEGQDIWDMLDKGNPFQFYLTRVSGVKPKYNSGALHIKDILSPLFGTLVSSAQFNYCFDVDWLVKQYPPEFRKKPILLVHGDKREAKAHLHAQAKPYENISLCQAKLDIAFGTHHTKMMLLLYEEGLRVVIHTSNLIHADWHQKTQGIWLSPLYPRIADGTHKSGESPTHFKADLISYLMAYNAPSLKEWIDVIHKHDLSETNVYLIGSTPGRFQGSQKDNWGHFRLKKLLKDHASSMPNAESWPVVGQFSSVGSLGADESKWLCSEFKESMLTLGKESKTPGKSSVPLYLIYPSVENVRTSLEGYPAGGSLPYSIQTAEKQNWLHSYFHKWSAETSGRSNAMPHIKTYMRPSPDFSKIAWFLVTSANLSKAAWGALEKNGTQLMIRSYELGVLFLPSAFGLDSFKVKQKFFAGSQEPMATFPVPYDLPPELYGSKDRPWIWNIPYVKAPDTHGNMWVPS
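Recombinant E. coli-expressed Tdp1 (1 nM) preincubated with compound 15 min at RT, then 5'-biotin/3'-phosphotyrosine-FITC DNA substrate (15 nM) added for 5 min. AlphaScreen beads (10 ug/ml) added, 10 min RT; tyrosine-FITC cleavage read as signal loss.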
Active calls of the source: *; [ ] = dose if it differs, or a comment. Unless noted, the call rests on the fitted dose curve; in most records, active means well fitted curve in the direction sought with a large enough effect; inconclusive means small, poorly fitted or top-dose-only effect, or another doubt; inactive means no such curve, though single readings can be large; an effect the other way counts as inactive or inconclusive.

How did CC(Nc1nc(-c2ccccc2F)nc2ccccc12)c1ccccc1 (stereo not given) do in these assays?
TDP1 cell noCPT: inconclusive; TDP1 cell CPT: -21.6%; HepG2 viability: -4.6%; IL1B secr inh: -90.0*; TGFb inhibitor: inconclusive

Results for COCCNC(=O)CN1C(=O)CCn2nc(-c3cn(C)c4ccccc34)cc21 ?
TDP1 cell noCPT: 38.6%; TDP1 cell CPT: -24.2%; HepG2 viability: 3.6%; TGFb inhibitor: 1.3%; TDP1 block: 3.0%

What do the screens show for `COc1ccccc1/C=C\C(=O)NCC(=O)N/N=C/c1cccc(OC)c1O`?
TDP1 cell noCPT: 7.31µM*; TDP1 cell CPT: 7.31µM*; HepG2 viability: -18.0%; IL1B secr inh: 183.1; TGFb inhibitor: inconclusive; TDP1 block: inconclusive

How did CCCCn1nnnc1C(c1cc2ccccc2o1)N(C)Cc1ccc(Cl)cc1 (stereo not given) do in these assays?
TDP1 cell noCPT: 20.6µM*; TDP1 cell CPT: inconclusive; IL1B secr inh: -1.0

Results for N#C/C(=C/c1ccc(-c2ccc(S(=O)(=O)N3CCOCC3)cc2)o1)C(=O)NC1CC1 ?
TDP1 cell noCPT: 14.6µM*; TDP1 cell CPT: -107.3%; HepG2 viability: 0.5%; IL1B secr inh: inconclusive; TGFb inhibitor: 3.1%

How did Cc1cccc(C)c1NC(=O)CN1CCN(C(=O)CNC(=O)c2ccc(-c3ccccc3)cc2)CC1 do in these assays?
TDP1 cell noCPT: 16.4µM*; TDP1 cell CPT: inconclusive; HepG2 viability: -27.7%; IL1B secr inh: 29.2; TGFb inhibitor: -6.6%

Results for O=C(CCc1ccccc1)Nc1ccccc1OC(=O)c1ccccc1 ?
TDP1 cell noCPT: -23.6%; TDP1 cell CPT: inconclusive; HepG2 viability: 7.1%; IL1B secr inh: 30.7; TGFb inhibitor: -4.3%

What do the screens show for `CCCCCCCCCCCCOC(=O)C[N+](C)(C)C`?
TDP1 cell noCPT: -13.2%; TDP1 cell CPT: 6.1%; HepG2 viability: -38.0%; TGFb inhibitor: 2.5%

Results for CCC(=NN=C(CC)c1ccccc1O)c1ccccc1O ?
TDP1 cell noCPT: inconclusive; TDP1 cell CPT: inconclusive; HepG2 viability: 11.9%; IL1B secr inh: 32.2; TGFb inhibitor: 2.0%

What do the screens show for `CCOc1ccc(CCNC(=O)Nc2cccc(OC)c2)cc1OCC`?
TDP1 cell noCPT: -26.3%; TDP1 cell CPT: inconclusive; HepG2 viability: 6.3%; IL1B secr inh: -1.7; TGFb inhibitor: -1.0%

What do the screens show for `Cc1nn2c(NCc3cccnc3)c3c(nc2c1-c1ccccc1)CCC3`?
TDP1 cell noCPT: inconclusive; TDP1 cell CPT: inconclusive; HepG2 viability: -19.7%; IL1B secr inh: -75.6*; TGFb inhibitor: 3.2%

What do the screens show for `O=C(COC(=O)CNC(=O)c1ccc(Cl)cc1Cl)NC(=O)NCc1ccccc1`?
TDP1 cell noCPT: -23.8%; TDP1 cell CPT: -27.6%; HepG2 viability: 4.9%; IL1B secr inh: -16.3; TGFb inhibitor: -9.6%; TDP1 block: 1.8%

How did Cc1cc(C)c(S(=O)(=O)N2CCCC(C(=O)NCc3cccnc3)C2)c(C)c1 (stereo not given) do in these assays?
TDP1 cell noCPT: 20.6µM*; TDP1 cell CPT: 16.4µM*; HepG2 viability: 6.9%; IL1B secr inh: 3.6; TGFb inhibitor: -0.5%; TDP1 block: 2.6%

How did C=CCC(NCc1ccccc1)c1ccc(OC)cc1 (stereo not given) do in these assays?
TDP1 cell noCPT: 25.9µM*; TDP1 cell CPT: inconclusive; HepG2 viability: -21.9%; IL1B secr inh: -11.3; TGFb inhibitor: -10.2%

Results for Cc1ccc(C)c(NC(=O)CN(C)C(=O)c2cccc(S(=O)(=O)N3CCCC3)c2)c1 ?
TDP1 cell noCPT: -0.8%; TDP1 cell CPT: 5.4%; HepG2 viability: -18.7%; IL1B secr inh: 3.8; TGFb inhibitor: -4.4%; TDP1 block: 5.8%

What do the screens show for `c1ccc(C(c2ccccc2)N2CCN(c3nc4ccccc4n4cnnc34)CC2)cc1`?
TDP1 cell noCPT: 3.66µM*; TDP1 cell CPT: inconclusive; HepG2 viability: 3.3%; IL1B secr inh: 35.9; TGFb inhibitor: inconclusive; TDP1 block: 5.2%

Results for COC(=O)c1ccc(CSc2nc3ccccc3c(=O)n2CC(C)C)o1 ?
TDP1 cell noCPT: inconclusive; TDP1 cell CPT: inconclusive; HepG2 viability: -85.0%; IL1B secr inh: 5.7; TGFb inhibitor: -7.9%; TDP1 block: -2.0%

What do the screens show for `C1=Nc2ccccc2/C1=C/c1c[nH]c2ccccc12`?
TDP1 cell noCPT: inconclusive; TDP1 cell CPT: inconclusive; HepG2 viability: 0.3%; TGFb inhibitor: -14.3%

How did CCN1C(=O)[C@H]2[C@@H](c3ccc(-c4ccc(Cl)c(Cl)c4)cc3)N[C@@](Cc3ccccc3)(C(=O)OC)[C@H]2C1=O do in these assays?
TDP1 cell noCPT: 14.6µM*; TDP1 cell CPT: 23.1µM*; HepG2 viability: -0.6%; IL1B secr inh: -11.9; TGFb inhibitor: 3.7%; TDP1 block: -1.7%

What do the screens show for `COC(=O)c1ccccc1NC(=O)C1CCCN(c2nnc(-n3cccc3)s2)C1` (stereo not given)?
TDP1 cell noCPT: 20.6µM*; TDP1 cell CPT: 16.4µM*; HepG2 viability: -22.3%; IL1B secr inh: -15.1; TGFb inhibitor: -23.1%; TDP1 block: 7.9%

What do the screens show for `C=CCN(C(=O)CNC(=O)c1ccco1)C(C(=O)NC1CCCCC1)c1cccnc1` (stereo not given)?
TDP1 cell noCPT: 12.4%; TDP1 cell CPT: 2.5%; HepG2 viability: 6.4%; IL1B secr inh: 32.2; TGFb inhibitor: 18.9%; TDP1 block: 6.2%

What do the screens show for `COC(=O)c1ccccc1NC(=O)CNc1cc(OC)c(OC)cc1C`?
TDP1 cell noCPT: 18.4µM*; TDP1 cell CPT: inconclusive; HepG2 viability: -10.8%; IL1B secr inh: 21.8; TGFb inhibitor: inconclusive; TDP1 block: 2.6%

What do the screens show for `COc1cc2nc(C3CCC3)n(NC(=O)C3CCCC(OC)C3)c(=O)c2cc1OC` (stereo not given)?
TDP1 cell noCPT: -19.9%; TDP1 cell CPT: -33.2%; HepG2 viability: -0.6%; IL1B secr inh: -13.8; TGFb inhibitor: 19.2%; TDP1 block: 2.3%

Compound activity: PubChem BioAssay, National Center for Advancing Translational Sciences (NCATS)
